PLK1 PBD block – qHTS for Inhibitors of PLK1-PDB (polo-like kinase 1 - polo-box domain): Primary Screen; Plk1 PBD binding of FITC phosphopeptide, fluorescence polarization; Serine/threonine-protein kinase PLK1 (Homo sapiens), P53350; Potency, µM, for inactives: max response, negative = inhibition, most hits filed as inhibitors; 2.8% of 360,000 active; note: series mostly up to about 57 µM; nearly all actives have a fitted effect of over 65% in size
ALDH1A1 inh – qHTS Assay for Inhibitors of Aldehyde Dehydrogenase 1 (ALDH1A1); Aldehyde dehydrogenase 1A1 (Homo sapiens), P00352; Purified ALDH1A1, NADH fluorescence, propionaldehyde substrate; Potency, µM (series often up to 75.3 µM), for the others: at the highest dose activity, negative = inhibition, most hits filed as inhibitors; 7.3% of 220,000 active; active = well fitted inhibition curve with a large enough effect, not every such curve was filed as active; inconclusive = small, poorly fitted or top-dose-only effect, or another doubt; inactive = no such curve, though single readings can be large or run the other way;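 note: plate controls were no enzyme wells and a reference inhibitor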
Target sequence (P00352 whole entry, looked up): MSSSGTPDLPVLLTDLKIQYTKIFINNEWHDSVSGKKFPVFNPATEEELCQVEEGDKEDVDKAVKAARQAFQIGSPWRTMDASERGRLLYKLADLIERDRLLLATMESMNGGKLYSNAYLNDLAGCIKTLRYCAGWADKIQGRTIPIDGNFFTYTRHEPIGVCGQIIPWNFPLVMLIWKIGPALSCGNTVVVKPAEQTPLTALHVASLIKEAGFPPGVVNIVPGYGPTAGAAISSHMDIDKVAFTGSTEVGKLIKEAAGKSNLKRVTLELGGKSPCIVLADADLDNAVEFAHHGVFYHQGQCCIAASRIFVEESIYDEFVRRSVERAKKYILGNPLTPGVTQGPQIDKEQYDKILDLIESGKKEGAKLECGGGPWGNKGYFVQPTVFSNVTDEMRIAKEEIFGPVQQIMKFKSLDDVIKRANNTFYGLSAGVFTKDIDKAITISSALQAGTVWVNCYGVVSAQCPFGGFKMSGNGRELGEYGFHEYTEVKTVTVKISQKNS
RORg inh – qHTS for inhibitors of ROR gamma transcriptional activity; Drosophila S2 Gal4-RORgamma UAS-luciferase reporter, 20 h; AID 2551, 2010; Potency, µM (highest dose often 53.6 µM), for the others: top-dose activity change, negative = inhibition, usual class: inhibitors; Nuclear receptor ROR-gamma (Mus musculus), P51450; 5.4% of 310,000 active; note: nearly all actives have a fitted effect of over 60% in size
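ROR gamma transcriptional activity was tracked as Gal4-UAS luciferase output in stably transfected Drosophila Schneider cells, with compound added 1 hr before 700 uM copper sulfate induction and a 20 hr ambient-temperature incubation.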
Sfp inh – qHTS Assay for Inhibitors of Bacillus subtilis Sfp phosphopantetheinyl transferase (PPTase); 3.5% of 310,000 active; Biochemical Sfp PPTase activity, qHTS; Potency, µM, for the others: largest response in the series, negative = inhibition, most hits filed as inhibitors;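 note: the enzyme is Sfp with the accession as filed and its product quenches rhodamine fluorescence; 0% = enzyme reaction without inhibitor and -100% = no enzyme wells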
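With Hepes-Na pH 7.6 buffer containing 10 mM MgCl2, Sfp (15 nM) modified BHQ-2-YbbR (12.5 uM) using rhodamine-CoA (5 uM). Two reads 30 minutes apart at 525/598 nm yielded each well's rate.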
Gal4-VP16 FLuc – VP16 counterscreen qHTS for inhibitors of ROR gamma transcriptional activity; Drosophila S2 Gal4-VP16 UAS-luciferase, luminescence, 20 h; Potency, µM (titrated, usually from 53.6 µM), inactives show at the top dose activity, negative = inhibition, actives largely listed as inhibitors; 3.5% of 310,000 active; AID 2546, 2010;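 note: Gal4-VP16 expression switched on by copper sulfate through the metallothionein promoter; nearly all actives have a fitted effect of over 50% in size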
Numbers without * were called inactive; [ ] = dose if it differs, or a comment. The list is not random: actives were taken first. Their share in the collection is about 12%. Unless noted, calls come from the whole dose curve; as a rule, active = well fitted curve in the direction sought with a large enough effect; inconclusive = small, poorly fitted or top-dose-only effect, or another doubt; inactive = no such curve, though single readings can be large; an effect the other way counts as inactive or inconclusive. Unless noted, % is set by controls: 0 for no effect and ±100 for the full control effect; potency is the fitted concentration of half-maximal effect.

What do the screens show for `O=C(Nc1nccs1)c1ccccc1[N+](=O)[O-]`?
PLK1 PBD block: -1%; ALDH1A1 inh: 10%; RORg inh: -5%; Sfp inh: 20%; Gal4-VP16 FLuc: 5%

What do the screens show for `CC(=O)[C@]1(O)Cc2c(O)c3c(c(O)c2[C@@H](O[C@H]2C[C@H](N)[C@H](O)[C@H](C)O2)C1)C(=O)c1c(O)cccc1C3=O`?
ALDH1A1 inh: -4%; RORg inh: 3.5µM*; Sfp inh: inconclusive; Gal4-VP16 FLuc: 7.1µM*

What do the screens show for `Cc1ccc(N2C3=C(C(=O)CC(C)(C)C3)C(c3cn(C)nc3C)C3=C2CC(C)(C)CC3=O)cc1`?
PLK1 PBD block: 3.8µM*

How did O=C(O)C1CC[C@@](C(=O)O)(c2ccccc2)c2ccccc21 (some centres not stated) do in these assays?
ALDH1A1 inh: 16%; RORg inh: -8%; Sfp inh: -4%; Gal4-VP16 FLuc: 6%

How did CCN1C(=O)C(CC(=O)Nc2ccc(C)cc2C)Nc2cc(S(=O)(=O)N(C)C)ccc21 (configuration not stated) do in these assays?
PLK1 PBD block: -5%; ALDH1A1 inh: 28µM*; RORg inh: 13%; Sfp inh: 12%; Gal4-VP16 FLuc: 7%

Results for c1ccc(CN2CCN(CCOCCOc3cccc4ccccc34)CC2)cc1 ?
PLK1 PBD block: -8%; ALDH1A1 inh: inconclusive; RORg inh: -8%; Sfp inh: 50µM*; Gal4-VP16 FLuc: -14%

What do the screens show for `COc1ccc(C2=Nc3ccccc3N(C(=O)c3ccncc3)C2C(=O)NC(C)C)cc1` (configuration not stated)?
PLK1 PBD block: -3%

How did Cc1ccc(S(=O)(=O)Nc2cc(S(=O)(=O)N3CCCCC3)ccc2N2CCOCC2)cc1 do in these assays?
PLK1 PBD block: -6%; ALDH1A1 inh: 13µM*; RORg inh: -35%; Sfp inh: 18%; Gal4-VP16 FLuc: 4%

What do the screens show for `CC(=O)c1sc(Nc2nc3cc4c(cc3s2)OCO4)nc1C`?
PLK1 PBD block: inconclusive; ALDH1A1 inh: inconclusive; RORg inh: 5µM*; Sfp inh: inconclusive; Gal4-VP16 FLuc: -13%

Results for CNc1ccc2c3c(cccc13)C(=O)N(C)C2=O ?
PLK1 PBD block: 3µM*; RORg inh: -6%; Sfp inh: -8%; Gal4-VP16 FLuc: -15%

Results for FC(F)(F)c1ccccc1-c1nc(NCc2cccnc2)c2ccccc2n1 ?
ALDH1A1 inh: 4%; RORg inh: -29%; Sfp inh: -9%; Gal4-VP16 FLuc: -5%

How did CCN(CC)S(=O)(=O)c1ccc(NC(=S)NC(=O)CC(C)C)cc1 do in these assays?
PLK1 PBD block: 0%; ALDH1A1 inh: -13%; RORg inh: inconclusive; Sfp inh: -9%; Gal4-VP16 FLuc: inconclusive

Results for O=C(Nc1ccc(-n2cnnn2)cc1)c1cn2ccccc2n1 ?
PLK1 PBD block: -19%; ALDH1A1 inh: 9%; RORg inh: 4%; Sfp inh: 13%; Gal4-VP16 FLuc: -9%

What do the screens show for `Cc1cc(NC(=O)C2CCN(S(=O)(=O)c3cccs3)CC2)no1`?
PLK1 PBD block: -17%; ALDH1A1 inh: -2%; RORg inh: 0%; Sfp inh: 15%; Gal4-VP16 FLuc: 2%

How did O=C1Nc2ccccc2C(=O)N2CCC[C@@H]12 do in these assays?
ALDH1A1 inh: 11%; RORg inh: 15%; Sfp inh: 0%; Gal4-VP16 FLuc: 2%

How did O=C(c1cnn2c(C(F)(F)F)cc(-c3ccc(Br)cc3)nc12)N1CCOCC1 do in these assays?
PLK1 PBD block: -7%; ALDH1A1 inh: 16%; RORg inh: 2%; Sfp inh: -1%; Gal4-VP16 FLuc: -22%

How did CC(=O)Nc1ccc(N/C=C2/CCCC2=O)cc1 do in these assays?
PLK1 PBD block: -5%; RORg inh: 1%; Sfp inh: 16%; Gal4-VP16 FLuc: -18%

How did CN(C)C(=O)CSc1nnc([C@H](Cc2ccccc2)NC(=O)OC(C)(C)C)o1 do in these assays?
PLK1 PBD block: 27µM*; RORg inh: 13%; Sfp inh: -5%; Gal4-VP16 FLuc: -3%

What do the screens show for `COCCCNC(=S)N1CCN(C(c2ccccc2)c2ccccc2)CC1`?
PLK1 PBD block: 3%; RORg inh: 16µM*; Sfp inh: 7%; Gal4-VP16 FLuc: inconclusive

What do the screens show for `O=C(CCc1ccc(O)c(O)c1)NNC(=S)Nc1ccc(Br)cc1Cl`?
PLK1 PBD block: -14%; ALDH1A1 inh: 25µM*; RORg inh: 11µM*; Sfp inh: 30%; Gal4-VP16 FLuc: inconclusive

Results for CN(C)c1ncc2nc(-c3cccc(C#N)c3)c(=O)n(C[C@H]3CCCO3)c2n1 ?
ALDH1A1 inh: inconclusive; RORg inh: -15%; Sfp inh: 17%; Gal4-VP16 FLuc: 6%

How did COc1ccc(NC(=S)Nc2cccc(Cl)c2)cc1OC do in these assays?
PLK1 PBD block: -14%; ALDH1A1 inh: inconclusive; RORg inh: inconclusive; Sfp inh: inconclusive; Gal4-VP16 FLuc: 8%

Results for O=[N+]([O-])c1ccc(/C=N/n2c(-c3ccccc3)n[nH]c2=S)cc1 ?
PLK1 PBD block: inconclusive; RORg inh: 1.3µM*; Sfp inh: inconclusive; Gal4-VP16 FLuc: 10µM*

How did CN(C)c1ccc(-c2cc(N(C)Cc3ccco3)ncn2)cc1 do in these assays?
ALDH1A1 inh: inconclusive; RORg inh: inconclusive; Sfp inh: -16%; Gal4-VP16 FLuc: -29%

What do the screens show for `Cc1nn(C)cc1/C=N/NC(=O)c1ccc2c(c1)OCO2`?
PLK1 PBD block: 1%; ALDH1A1 inh: 0%; RORg inh: -12%; Sfp inh: 8%; Gal4-VP16 FLuc: 1%

What do the screens show for `CCOc1ccccc1Oc1cn[nH]c1-c1ccc(O)cc1O`?
PLK1 PBD block: 0%; RORg inh: -31%; Sfp inh: 5%; Gal4-VP16 FLuc: inconclusive

Results for O=C(CN1CCN(c2ccccn2)CC1)N1c2ccccc2Sc2ccc(C(F)(F)F)cc21 ?
PLK1 PBD block: -6%; ALDH1A1 inh: 7.9µM*; RORg inh: -29%; Sfp inh: inconclusive; Gal4-VP16 FLuc: 3%

Results for Cc1cccc(N=N/C(=C\O)C(=O)c2ccc(Br)cc2)c1 ?
PLK1 PBD block: 1%; ALDH1A1 inh: inconclusive; RORg inh: -24%; Sfp inh: -12%; Gal4-VP16 FLuc: inconclusive

What do the screens show for `Oc1ccc2ccccc2c1CNc1cnc2ccccc2c1`?
PLK1 PBD block: 3.4µM*; ALDH1A1 inh: inconclusive; RORg inh: 13%; Sfp inh: 28µM*; Gal4-VP16 FLuc: inconclusive

Screens: PubChem, National Center for Advancing Translational Sciences (NCATS)
